# Most compounds without a hit are left out; they make up all but 0.9% or so of the library.
# Resorufin fluor: qHTS Assay for Spectroscopic Profiling in Resorufin Spectral Region | max dye-equivalent concentration, M | 59,000 compounds, 0.04% hits | Compound fluorescence, resorufin region 547/598 nm, buffer; hits give high values
#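 Dye-equivalent concentration values derive from comparing each well's 547/598 nm fluorescence against resorufin standards included on every plate. Incubation was 15 min at room temperature in 100 mM Tris, pH 8.0.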
# A488 fluor: qHTS Assay for Spectroscopic Profiling in A488 Spectral Region; compound autofluorescence, A488 spectral region, dye equivalency; Compound Type: qHTS ECL - MLSMR; max dye equivalency, M; 59,000 compounds, 0.1% hits; AID 591, 2007
#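 Read-out: relative fluorescence at 480/540 nm, expressed as Alexa 488 dye-equivalent concentration from a six-point A488 standard included per plate. Conditions: 100 mM Tris, pH 8.0; 15 min incubation, room temperature.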
# Rhodamine autofl: qHTS Assay for Spectroscopic Profiling in Rhodamine Spectral Region; Rhodamine-region fluorescence, 547/598 nm, Tris buffer; hits give high values; max dye-equivalent concentration, M; 59,000 compounds, 0.05% hits; in the data active = max dye-equivalent concentration above about 11 nM; inconclusive = between about 1.1 nM and that limit
#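 Intrinsic compound fluorescence, ex 547 / em 598 nm, CCD imager. Tris 100 mM pH 8.0; 15 min RT. Output = rhodamine dye-equivalent concentration at each compound concentration.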
# Fluorescein fluor: qHTS Assay for Spectroscopic Profiling in Fluorescein Spectral Region; AID 593, 2007; Compound autofluorescence, 480/540 nm, fluorescein-equivalent; hits give high values; 59,000 compounds, 0.91% hits; max fluorescein-equivalent concentration, M; in the data active = max fluorescein-equivalent concentration above about 10 nM; inconclusive = between about 1.1 nM and that limit
#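 Read-out is intrinsic compound fluorescence at 480/540 nm (excitation/emission), expressed as dye-equivalent concentration using a fluorescein standard series run on every plate. Compounds sat 15 min at room temperature in 100 mM Tris, pH 8.0.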
# TexasRed autofl: qHTS Assay for Spectroscopic Profiling in Texas Red Spectral Region; max dye-equivalent concentration, M; 59,000 compounds, 0.06% hits; AID 587, 2007; Compound fluorescence, Texas Red channel, 547/618 nm; hits give high values; in the data active = max dye-equivalent concentration above about 10 nM; inconclusive = between about 1.1 nM and that limit
#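 Texas Red-region profiling: compounds in 100 mM Tris pH 8.0 were read at 547/618 nm after 15 min at room temperature. Intensities were normalized against a six-point Texas Red standard series to give dye-equivalent concentration.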
# A647 autofl: qHTS Assay for Spectroscopic Profiling in A647 Spectral Region | Compound fluorescence, A647 channel (570/671 nm), Tris buffer | max dye-equivalent concentration, M | 59,000 tested, under 10 active | AID 592, 2007;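 also: values scaled relative to a standard on each plate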
#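 Compounds pinned into 100 mM Tris pH 8.0, 15 min at room temperature, then read with 570 nm excitation/671 nm emission filters. Fluorescence normalized to an on-plate six-point Alexa 647 standard curve, giving dye-equivalent concentration per compound concentration.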
# Numbers without * were called inactive; i = inactive; u = inconclusive; ! = not active in a repeat. Unless noted, no rule for the calls is given here.
SMILES,Resorufin fluor,A488 fluor,Rhodamine autofl,Fluorescein fluor,TexasRed autofl,A647 autofl
COc1ccc(Oc2ncc3ncc(=O)n(CCC#N)c3n2)cc1,i,i,i,i,i,1e-09
CCCCC/C=C\C[C@H](O)/C=C\c1cccc(C[C@H](O)CCCCO)n1,i,i,i,u,i,5.8e-09
CCOC(=O)c1cnc(-n2nc(C)cc2C)nc1Nc1ccc(N(C)C)cc1,i,i,i,u,u,4.48e-08
COc1ccc(-c2c3c(=O)n(C)c(=O)n(C)c3c3nnc4ccccc4n23)cc1,i,i,i,1.35e-08M*,i,1e-09
COC(=O)[C@]1(C)CCC(c2ccc(C)cc2)=C(CC(=O)O)C1,i,i,i,i,i,2.7e-09
N#CC1=C(N)C(C#N)(C#N)[C@H](c2ccoc2)[C@H]2CN(Cc3ccccc3)CC=C12,i,u,i,3.51e-08M*,u,2.2e-09
N#CC(C(=O)NCc1ccccc1)c1nc2ccccc2nc1N1CCCC1 (stereo unspecified),i,2.19e-08M*,i,3.86e-07M*,i,2.6e-09
CN(C)c1ccc(/C=C/C(O)=C2/C(=O)N(C)C3(C)CC2c2ccccc2O3)cc1 (stereo unspecified),i,i,i,1.6e-08M*,i,1e-09
CCN1CC=C2C(C#N)=C(N)C(C#N)(C#N)C(CCc3ccccc3)C2C1 (stereo unspecified),i,u,i,1.3e-07M*,i,1e-09
CC(=Nc1cccc(O)c1)c1sc2ccccc2c1O,i,i,i,1.91e-08M*,i,1e-09
N#Cc1c(C(F)(F)F)cc(-c2ccccc2)nc1SCc1nc(N)nc(N2CCOCC2)n1,i,i,i,1.62e-08M*,i,1e-09
CN=Cc1sc2ccccc2c1O,i,i,i,i,i,2.18e-08
Cn1cc(C2=C(c3ccc(Cl)cc3Cl)C(=O)NC2=O)c2ccccc21,u,2.72e-08M*,u,4.98e-07M*,i,1.8e-09
COc1ccc(C2C3=C(CC(C)(C)CC3=O)Nc3c2c(=O)[nH]c(=O)n3Cc2ccccc2)cc1OC (stereo unspecified),i,i,i,1.1e-08M*,i,5.28e-08
COc1cc([C@@H]2c3cc4c(cc3[C@@H](O[C@@H]3O[C@H]5CO[C@@H](C)O[C@@H]5[C@@H](O)[C@H]3O)[C@@H]3COC(=O)[C@@H]23)OCO4)cc(OC)c1O,i,i,i,i,i,1.3e-09
O=C(Cn1cc(C(=O)COc2ccccc2)c2ccccc21)NCc1ccco1,i,i,i,1.49e-08M*,i,1.13e-08
CCCCOC(=O)C(C#N)c1nc2ccccc2nc1N1CCOCC1 (stereo unspecified),i,u,i,2.89e-08M*,i,5.9e-09
O=C1OC2(c3ccc(O)cc3Oc3cc(O)ccc32)c2c1c(-c1ccccc1)c(-c1ccccc1)c(-c1ccccc1)c2-c1ccccc1,u,2.29e-08M*,u,4.81e-07M*,i,1e-09
C[C@H]1CS(=O)(=O)CCN1/N=C\c1ccc([N+](=O)[O-])o1,i,i,i,i,i,2.4e-09
CCN1CC2=C(OC(N)=C(C#N)C2c2ccccc2)/C(=C\c2ccccc2)C1 (stereo unspecified),i,i,i,i,i,1e-09
COc1cccc(Nc2ncc3nc(-c4cccs4)c(=O)n(C[C@H]4CCCO4)c3n2)c1,i,u,i,4.22e-08M*,i,1e-09
COc1ccc2c(OC)c3ccoc3nc2c1OC,i,i,i,1.05e-08M*!,u,1e-09
N[C@@H]1[C@@H]2[C@@H]3C[C@H]4N(CC[C@@]14C(=O)C(=O)O)CC3=CCO[C@@H]2CC(=O)O,i,i,i,1.03e-08M*,i,2.2e-09
N#[N+]c1ccc(Nc2ccccc2)cc1,i,i,i,1.28e-08M*,i,1e-09
CC1=CC(=O)c2ccccc2C1=O,i,i,i,u,i,3.8e-08

# Screens from PubChem.
